Potency data for 57 molecules are collected here from PubChem BioAssay (Tox21).

The nature of assay [1]: cAMP Responsive Elements (CRE) small molecule antagonists, cell-based qHTS assay: qHTS cell viability counter screen (AID 2060913). Also: nearly all actives have a fitted effect of over 40% in size. The following applies: CRE-bla HEK293T viability, CellTiter-Glo luminescence, 5 h; series mostly up to 92.4 µM. The method in brief:
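CRE-bla HEK293T cells were seeded in assay medium with 10% dialyzed FBS, incubated 18 hrs at 37 C, then exposed to compounds plus 0.25 uM final NKH477 for 3 hrs. Viability was read by CellTiter-Glo luminescence after 30 min, in the same wells.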
In general terms: qHTS replaces the single test concentration by a dilution series.

Assay [2] in a line: cAMP Responsive Elements (CRE) small molecule agonists, cell-based qHTS assay: qHTS cell viability counter screen (AID 2060914). Also: nearly all actives have a fitted effect of over 50% in size. The following applies: CRE-bla HEK293T viability, CellTiter-Glo luminescence, 5 h; series mostly up to 92.4 µM. Put shortly: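 HEK 293T CRE-bla; DMEM + 10% dialyzed FBS, 25 mM HEPES; 18 h pre-incubation; compound 3 h, 37 °C/5% CO2; CellTiter-Glo added after reporter read; luminescence after 30 min RT.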

Values joined by “and” are separate entries in the source; they are usually repeats but may differ in a detail not shown here. Identical values can stand only once. Records with an inconclusive call do not appear. A number with no mark means an inactive call. Active and inactive are the calls of the source. Calls follow the shape of the dose curve; as a rule, active = well fitted cell-killing curve with a large enough effect in the repeat runs; inconclusive = weak or mixed curves, or effect the other way; inactive = flat fitted curve, though single readings scatter.
Potency is read from the fitted curve at half-maximal effect.

As to `CC1(C)CC(N)CC(C)(C)N1`, the Potency result in assay [1] and in assay [2] was “inactive” each time.
`CCOC(=O)CCC(C)=O`: the Potency entry in assay [1] and in assay [2] was “inactive” in each case.
For the molecule `C=C(C)[C@@H]1CCC2=CC(=O)C[C@@H](C)[C@]2(C)C1`, the Potency entry in assay [1] and in assay [2] was “inactive” in each case.
On to `CC(C)(CO)[N+](=O)[O-]`, for which the Potency result in assay [1] and in assay [2] was “inactive” each time.
Consider `CC(C)(C)c1ccc(CCC=O)cc1`, for which the Potency result in assay [1] and in assay [2] was “inactive” each time.
For `Cc1cc(OCCOCC[N+](C)(C)Cc2ccccc2)ccc1C(C)(C)CC(C)(C)C`, the Potency is 54.2 µM (active) and 29.8 µM (active) in assay [1]; 60.8 µM (active) and 26.6 µM (active) in assay [2].
`O=Cc1ccc([N+](=O)[O-])cc1`: the Potency entry in assay [1] and in assay [2] was “inactive” in each case.
Take `Clc1ccc(C(Cn2ccnc2)OCc2ccc(Sc3ccccc3)cc2)c(Cl)c1` (centres undefined): the Potency entry in assay [1] and in assay [2] was “inactive” in each case.
Regarding `Oc1ccc2c(c1)CCC2`, the Potency entry in assay [1] and in assay [2] was “inactive” in each case.
Turning to `Nc1ccccc1N`, the Potency result in assay [1] and in assay [2] was “inactive” each time.
On to `Cc1cc(C)c(O)c(C(C)(C)C)c1`, for which the Potency entry in assay [1] and in assay [2] was “inactive” throughout.
Regarding `CCC(C)(C)C1CCC(OC)CC1` (centres undefined), the Potency result in assay [1] and in assay [2] was “inactive” throughout.
As to `Clc1cc(Cl)c(-c2c(Cl)c(Cl)cc(Cl)c2Cl)cc1Cl`, the Potency result in assay [1] and in assay [2] was “inactive” each time.
Regarding `O=C1OC2(c3ccccc31)c1cc(Br)c(O)c(Br)c1Oc1c2cc(Br)c(O)c1Br`, the Potency result in assay [1] and in assay [2] was “inactive” throughout.
Turning to `NNC(=O)OCc1ccccc1`, the Potency entry in assay [1] and in assay [2] was “inactive” throughout.
As for `O=C(O)c1ccccc1C(=O)OCc1ccccc1`, the Potency result in assay [1] and in assay [2] was “inactive” each time.
Regarding `CC[C@H]1OC(=O)[C@H](C)[C@@H](O[C@H]2C[C@@](C)(OC)[C@@H](O)[C@H](C)O2)[C@H](C)[C@@H](O[C@@H]2O[C@H](C)C[C@H](N(C)C)[C@H]2O)[C@](C)(OC)C[C@@H](C)C(=O)[C@H](C)[C@@H](O)[C@]1(C)O`, the Potency result in assay [1] and in assay [2] was “inactive” each time.
Turning to `CCCN(CCC)C(=O)SCC`, the Potency entry in assay [1] and in assay [2] was “inactive” throughout.
Consider `CC[C@H]1OC(=O)[C@H](C)[C@@H](O[C@H]2C[C@@](C)(OC)[C@@H](O)[C@H](C)O2)[C@H](C)[C@@H](O[C@@H]2O[C@H](C)C[C@H](N(C)C)[C@H]2O)[C@](C)(O)C[C@@H](C)CN(C)[C@H](C)[C@@H](O)[C@]1(C)O`, for which the Potency entry in assay [1] and in assay [2] was “inactive” each time.
Take `c1ccc2c(c1)c1cccc3ccc4cccc2c4c31`: the Potency entry in assay [1] and in assay [2] was “inactive” each time.
For the molecule `COc1nc(N)nc2c1ncn2[C@@H]1O[C@H](CO)[C@@H](O)[C@@H]1O`, the Potency result in assay [1] and in assay [2] was “inactive” throughout.
Regarding `C=CC(=O)OCCOc1ccccc1`, the Potency entry in assay [1] and in assay [2] was “inactive” throughout.
Regarding `CCCCCCC(=O)O`, the Potency result in assay [1] and in assay [2] was “inactive” throughout.
For the molecule `COc1c(Br)cc(Br)c(C)c1Br`, the Potency entry in assay [1] and in assay [2] was “inactive” each time.
In the case of `CCN(Cc1cccnc1)C(=O)c1cccc(Cl)c1[C@]1(C)C(=O)N(Cc2ccc(OC)cc2OC)c2ccc(Cl)cc21`, the Potency result in assay [1] and in assay [2] was “inactive” each time.
In the case of `COCCCN`, the Potency entry in assay [1] and in assay [2] was “inactive” throughout.
In the case of `COC(=O)/C=C(\C)CCC=C(C)C`, the Potency result in assay [1] and in assay [2] was “inactive” throughout.
Consider `CCCCN1C(=O)c2ccccc2C1=O`, for which the Potency entry in assay [1] and in assay [2] was “inactive” in each case.
Consider `C[N+](C)(C)CCOC(=O)CCC(=O)OCC[N+](C)(C)C`, for which the Potency entry in assay [1] and in assay [2] was “inactive” each time.
For `OCCCc1cccnc1`, the Potency entry in assay [1] and in assay [2] was “inactive” throughout.
As for `Cc1cccc(OCCOc2cccc(C)c2)c1`, the Potency entry in assay [1] and in assay [2] was “inactive” in each case.
Regarding `CC1=CCC(O)(C(C)C)CC1` (centres undefined), the Potency entry in assay [1] and in assay [2] was “inactive” in each case.
Turning to `CN1CCOCC1`, the Potency result in assay [1] and in assay [2] was “inactive” throughout.
`CCOC(=O)N1CCC(n2c(=O)[nH]c3cc(Cl)ccc32)CC1`: the Potency entry in assay [1] and in assay [2] was “inactive” throughout.
Regarding `C=CC(=O)OCCCCCCCCCC`, the Potency result in assay [1] and in assay [2] was “inactive” in each case.
Turning to `COC(=O)C(C)Oc1ccc(Oc2ncc(C(F)(F)F)cc2Cl)cc1` (centres undefined), the Potency result in assay [1] and in assay [2] was “inactive” each time.
With `CCC(O)CO` (centres undefined), the Potency result in assay [1] and in assay [2] was “inactive” in each case.
For the molecule `CN(C)CCOC(C)(c1ccccc1)c1ccccn1` (centres undefined), the Potency result in assay [1] and in assay [2] was “inactive” each time.
In the case of `CCCCNCCCC`, the Potency entry in assay [1] and in assay [2] was “inactive” in each case.
Regarding `C=CCCC(=O)/C=C/C1C(C)=CCCC1(C)C` (centres undefined), the Potency result in assay [1] and in assay [2] was “inactive” throughout.
As to `NS(=O)(=O)c1cc2c(cc1Cl)NC(C(Cl)Cl)NS2(=O)=O` (centres undefined), the Potency result in assay [1] and in assay [2] was “inactive” in each case.
With `COc1cc(C(=O)OCCCN2CCCN(CCCOC(=O)c3cc(OC)c(OC)c(OC)c3)CC2)cc(OC)c1OC`, the Potency result in assay [1] and in assay [2] was “inactive” throughout.
With `CCC(C)OC(=O)c1ccc(O)cc1` (centres undefined), the Potency result in assay [1] and in assay [2] was “inactive” in each case.
In the case of `CCCCCCCCCOC(=O)CCCCC(=O)OCCCCCCC`, the Potency entry in assay [1] and in assay [2] was “inactive” each time.
For the molecule `C=Cc1c(C)c2cc3[nH]c(cc4nc(cc5nc(cc1[nH]2)C(C)=C5CCC(=O)O)C(CCC(=O)O)=C4C)c(C)c3C=C`, the Potency result in assay [1] and in assay [2] was “inactive” in each case.
Take `CCNc1nc(NC(C)(C)C)nc(OC)n1`: the Potency result in assay [1] and in assay [2] was “inactive” each time.
For the molecule `COc1ccc(-c2cc(=S)ss2)cc1`, the Potency result in assay [1] and in assay [2] was “inactive” throughout.
Consider `CCCCCCCCCCCCCCCC(=O)NCCO`, for which the Potency entry in assay [1] and in assay [2] was “inactive” each time.
Take `CCCCNC(=O)NS(=O)(=O)c1ccc(N)cc1`: the Potency result in assay [1] and in assay [2] was “inactive” throughout.
As to `Cc1c(N=C=O)cccc1N=C=O`, the Potency result in assay [1] and in assay [2] was “inactive” throughout.
In the case of `C=CCON/C(CCC)=C1\C(=O)CC(C)(C)C(C(=O)OC)=C1O`, the Potency result in assay [1] and in assay [2] was “inactive” throughout.
On to `Nc1ccc(C(=O)O)c(O)c1`, for which the Potency result in assay [1] and in assay [2] was “inactive” throughout.
For the molecule `CCCCCC1=CCCC1=O`, the Potency entry in assay [1] and in assay [2] was “inactive” each time.
Take `CCNC(=O)C(C)OC(=O)Nc1ccccc1` (centres undefined): the Potency entry in assay [1] and in assay [2] was “inactive” in each case.
As to `CC(C)C[C@H](NC(=O)OCC1c2ccccc2-c2ccccc21)C(=O)O`, the Potency entry in assay [1] and in assay [2] was “inactive” each time.
`Nc1nnnn1-c1ccccc1`: the Potency result in assay [1] and in assay [2] was “inactive” throughout.
As to `CC(C)(C)C(=O)OCOP(=O)(COCCn1cnc2c(N)ncnc21)OCOC(=O)C(C)(C)C`, the Potency result in assay [1] and in assay [2] was “inactive” in each case.
